Results: PubChem BioAssay AID1159580 (chemical genetic matrix, 2015)
Values joined by “and” are separate entries in the source; they are usually repeats but may differ in a detail not shown here. Equal values may be shown once. Hit rate of the full screen: of about 5,500 compounds, about 2,000 (36%) were called active. About 18% were inconclusive and are not listed. No stated cut-off is given here; in the data, active means normalized growth mostly below about 0.91 (no sharp cut-off); inconclusive means no clear call, values can overlap the other calls; inactive means mostly above about 0.92. The list shows a part of the results.

Assay: chemical genetic growth profiling, strain panel (AID 1159580);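 further: tested at 20 µM; growth read once vehicle control cultures reached saturation at 30 °C; 1 = growth at the plate median or of vehicle wells; lower values mean less growth of the strain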
Conditions: S. cerevisiae deletion strains, growth OD

Measured: normalized growth

C[N+]1(C)C2CC(OC(=O)[C@@H](CO)c3ccccc3)CC1C1OC12 (some centres not stated)
inactive: locus YAL021C, strain ccr4, hits give low values 0.987 | locus YAL026C, strain drs2, hits give low values 0.999 | locus YAL030W, strain snc1, hits give low values 0.968 | locus YBL061C, strain skt5, hits give low values 0.98 | locus YBR009C, strain hhf1, hits give low values 0.955 | locus YBR021W, strain FUR4, hits give low values 1.04 | locus YBR023C, strain chs3, hits give low values 0.958 | locus YBR171W, strain sec66, hits give low values 0.951 | locus YBR229C, strain ROT2, hits give low values 1.01 | locus YBR231C, strain swc5, hits give low values 0.982 | locus YBR279W, strain paf1, hits give low values 0.986 | locus YCL011C, strain gbp2, hits give low values 0.923 | locus YCL016C, strain dcc1, hits give low values 0.932 | locus YCL029C, strain bik1, hits give low values 1 | locus YCL061C, strain MRC1, hits give low values 0.977 | locus YCL069W, strain vba3, hits give low values 0.974 | locus YCR088W, strain abp1, hits give low values 0.989 | locus YDL005C, strain med2, hits give low values 0.989 | locus YDL035C, strain GPR1, hits give low values 1.02 | locus YDL040C, strain nat1, hits give low values 0.994 | locus YDL074C, strain BRE1, hits give low values 1.05 | locus YDL101C, strain DUN1, hits give low values 1.01 | locus YDL185W, strain tfp1, hits give low values 1.01 | locus YDL192W, strain arf1, hits give low values 1.03 | locus YDR001C, strain nth1, hits give low values 0.975 | locus YDR069C, strain doa4, hits give low values 0.977 | locus YDR101C, strain arx1, hits give low values 0.99 | locus YDR137W, strain rgp1, hits give low values 0.924 | locus YDR159W, strain sac3, hits give low values 1 | locus YDR162C, strain NBP2, hits give low values 1.02 | locus YDR195W, strain ref2 1.01 | locus YDR297W, strain sur2, hits give low values 0.976 | locus YDR318W, strain mcm21, hits give low values 1.03 | locus YDR334W, strain swr1, hits give low values 0.933 | locus YDR335W, strain msn5, hits give low values 0.968 | locus YDR388W, hits give low values 1.01 | locus YDR392W, strain spt3, hits give low values 0.934 | locus YDR502C, strain sam2, hits give low values 1.03 | locus YEL003W, strain gim4, hits give low values 0.996 | locus YEL037C, strain rad23, hits give low values 0.982 | locus YEL061C, strain CIN8 (second series), hits give low values 0.98 | locus YEL061C, strain CIN8, hits give low values 1.05 | locus YER015W, strain faa2, hits give low values 0.986 | locus YER016W, strain bim1, hits give low values 0.997 | locus YER110C, hits give low values 1.02 | locus YER111C, strain swi4, hits give low values 0.985 | locus YER155C, strain BEM2 (second series), hits give low values 1.02 | locus YER155C, strain BEM2, hits give low values 1.01 | locus YER167W, strain BCK2, hits give low values 1.03 | locus YFR010W, strain ubp6, hits give low values 0.978 | locus YGL078C, strain dbp3, hits give low values 1.01 | locus YGL086W, strain mad1, hits give low values 1 | locus YGL167C, strain pmr1, hits give low values 0.964 | locus YGL173C, strain kem1, hits give low values 0.969 | locus YGL227W, strain vid30, hits give low values 0.978 | locus YGL240W, strain doc1, hits give low values 1 | locus YGL248W, strain PDE1, hits give low values 1.01 | locus YGL253W, strain hxk2, hits give low values 0.97 | locus YGR135W, strain pre9, hits give low values 1.06 | locus YGR229C, strain SMI1, hits give low values 1.05 | locus YGR252W, strain gcn5, hits give low values 1.05 | locus YHR013C, strain ard1, hits give low values 0.957 | locus YHR027C, strain rpn1, hits give low values 0.957 | locus YHR030C, strain SLT2, hits give low values 1.02 and 1.03 | locus YHR079C, strain IRE1 (second series), hits give low values 1.02 | locus YHR079C, strain IRE1, hits give low values 1.03 | locus YHR094C, strain hxt1, hits give low values 1.01 | locus YHR129C, strain ARP1, hits give low values 1.01 | locus YHR142W, strain chs7, hits give low values 0.916 | locus YHR200W, strain rpn10, hits give low values 1.02 | locus YIL066C, strain RNR3, hits give low values 1.01 | locus YIL073C, strain SPO22, hits give low values 1.07 | locus YIL125W, strain kgd1, hits give low values 1.01 | locus YIR030C, strain dcg1, hits give low values 1.02 | locus YJL092W, strain hpr5, hits give low values 0.969 | locus YJL095W, strain BCK1 (second series), hits give low values 0.974 | locus YJL095W, strain BCK1, hits give low values 1.02 and 1.01 | locus YJL115W, strain asf1, hits give low values 0.958 | locus YJL129C, strain trk1, hits give low values 0.976 | locus YJL134W, strain LCB3, hits give low values 1 | locus YJL154C, strain vps35, hits give low values 0.975 | locus YJL164C, strain tpk1, hits give low values 1 | locus YJL166W, strain qcr8, hits give low values 0.959 | locus YJL168C, strain set2, hits give low values 1.01 | locus YJL187C, strain SWE1 (second series), hits give low values 1.01 | locus YJL187C, strain SWE1, hits give low values 0.976 | locus YJR043C, strain POL32, hits give low values 1.02
